In PubChem BioAssay (NCI):
About 79,000 compounds went through this panel and 15% of them were active in at least one assay; those are over-represented in the sample as a whole. Active and inactive are the calls of the source. Cut-off read from the data, not from the text of the source: active = growth inhibition above about 70%; inactive = the rest.

Experiment: NCI Yeast Anticancer Drug Screen. Data for the sgs1 mgt1 strain (AID 161);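 note: 0% = growth of cultures given vehicle only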
Details: S. cerevisiae sgs1 mgt1 strain, at 50.0 µM, hits give high values
Method in brief: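 Growth of a repair-deficient yeast mutant was monitored after compound treatment and expressed as inhibition relative to vehicle-treated cultures.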

SMILES | growth inhibition
N#CCCN(Cc1ccccc1)CN1C(=O)c2ccccc2C1=O | 12.1% (inactive)
N#Cc1ccc(-n2cccc2)cc1 | 7.35% (inactive)
O=C(O)C(CSC(c1ccccc1)(c1ccccc1)c1ccccc1)Nc1ccccc1[N+](=O)[O-] (stereo not given) | 99.4% (active)
Cc1ccc[nH]c1=O | -0.6% (inactive)
Cc1nc(N)sc1C(=O)/C=C/c1ccc([N+](=O)[O-])cc1 | -15.7% (inactive)
c1ccc2nc(N3CCCC3)c(N3CCCC3)nc2c1 | -10.7% (inactive)
C/C(=N/Nc1ccc([N+](=O)[O-])cc1[N+](=O)[O-])C(CC(C(=O)NCc1ccccc1)/C(C)=N\Nc1ccc([N+](=O)[O-])cc1[N+](=O)[O-])C(=O)NCc1ccccc1 (stereo not given) | -0.1% (inactive)
O=S(=O)(O)c1cc(I)c(O)c2ncccc12 | -1.05% (inactive)
CC/C(Cl)=N\OC(=O)Nc1ccc(C#N)cc1 | -19.4% (inactive)
CC(=O)N(C(C)=O)n1c(Cc2ccc(Cl)cc2)nn(C(C)=O)c1=O | -9.2% (inactive)
CCCSc1ncnc2c1nc(C)n2CO | -1.35% (inactive)
Cc1ccc(S(=O)(=O)Oc2c(Cl)cc(Cl)cc2Cl)cc1 | 26.4% (inactive)
Cc1cc(C)c2c(=O)c3c(oc2c1)O[C@@](C)(CO)C[C@@H]3c1ccccc1 | 2.3% (inactive)
Cc1ccc(C(=O)CCN2CCOCC2)c(C)c1 | 26.6% (inactive)
CCN(CC)CCNc1ccc2ncn3c4c(OC)ccc(OC)c4c(=O)c1c23 | 0.9% (inactive)
Nc1cc(Cl)cc2c1nc(NCCO)c1ccccc12 | 49.1% (inactive)
O=[N+]([O-])c1ccc(N=NNc2ccc([N+](=O)[O-])cc2)cc1 | -2.05% (inactive)
CC(=O)Nc1ccc(/C=C2\N=C(c3ccccc3)OC2=O)cc1 | 11.8% (inactive)
CN(C)CC(C)(C)CO | 3.85% (inactive)
CCOc1snc(C(Cl)(Cl)Cl)c1Cl | 5.05% (inactive)

SMILES | growth inhibition
CN1CCC2(CC1)C(=O)N(Cc1ccccc1)C(=O)C2c1ccccc1 (stereo not given) | -6% (inactive)
COc1ccc(C2=C/C(=C/c3cccs3)C(=O)O2)cc1 | -0.15% (inactive)
BrC1(Br)C2COCOCC21 (stereo not given) | -1.05% (inactive)
COc1ccc(C(O)Cc2ccccc2)cc1 (stereo not given) | 5.6% (inactive)
COC(=O)C(C(=O)OC)C(c1cccc([N+](=O)[O-])c1)C(N)c1ccccc1 (stereo not given) | -0.5% (inactive)
CCOC(=O)NCC1(c2ccccc2)CCN(Cc2ccccc2)CC1 | -11.9% (inactive)
O=C(O)Cc1ccc(-c2ccccc2)[nH]1 | 3.25% (inactive)
COc1ccc2nccc(/C=C/CC3CCN(C(C)=O)CC3)c2c1 | 88.2% (active)
COc1cc2c[n+](C)c3c(c2cc1OC)Cc1cc2c(cc1-3)OCO2 | 1.8% (inactive)
CCOC(=O)C1=C(Nc2ccc(Cl)cc2Cl)OCC1=O | -0.35% (inactive)
O=C(c1nc2ccc(Cl)cc2[nH]c1=O)C(O)c1ccco1 (stereo not given) | -20.2% (inactive)
COc1cc(NCCCCCNC(C)C)c2ncccc2c1OC | -1.95% (inactive)
CC(=O)Nc1cc(F)c(N)c(F)c1 | -13.3% (inactive)
CC1=CC2C(c3ccccc3)Nc3ccccc3N2C1=O (stereo not given) | 10.2% (inactive)
CCOC(=O)C1(Cc2ccc3c(c2)CCC3)Cc2cc3c(cc2C1=O)CCC3 (stereo not given) | -17.9% (inactive)
COc1ccc2cc(NC(=O)N/N=C\c3ccc(Cl)cc3)ccc2c1 | 26.9% (inactive)
O=c1c(-c2ccc(O)cc2)coc2cc(O)cc(O)c12 | 18.1% (inactive)
C/C(=N/O)C1c2ccccc2Cc2ccccc21 | -24.4% (inactive)
CCCCCCCCCC(=O)OCCCC(CCCOC(=O)CCCCCCCCC)OC(=O)CCCCCCCCC | -6.25% (inactive)
CSc1cc(=O)[nH]c(=O)[nH]1 | 4.2% (inactive)

Experiment: NCI Yeast Anticancer Drug Screen. Data for the cln2 rad14 strain (AID 165);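 note: 0% = growth equal to vehicle treated cultures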
Details: S. cerevisiae cln2 rad14 strain, at 50.0 µM, hits give high values
Method in brief: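 Yeast strain cln2 rad14, bearing defects in cell cycle control and DNA repair, serves as the test system; values reflect growth inhibition compared with vehicle.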

SMILES | growth inhibition
N#CCCN(Cc1ccccc1)CN1C(=O)c2ccccc2C1=O | 17.9% (inactive)
N#Cc1ccc(-n2cccc2)cc1 | -26.8% (inactive)
O=C(O)C(CSC(c1ccccc1)(c1ccccc1)c1ccccc1)Nc1ccccc1[N+](=O)[O-] (stereo not given) | 98% (active)
Cc1ccc[nH]c1=O | -8.05% (inactive)
Cc1nc(N)sc1C(=O)/C=C/c1ccc([N+](=O)[O-])cc1 | 20.8% (inactive)
c1ccc2nc(N3CCCC3)c(N3CCCC3)nc2c1 | -21.4% (inactive)
C/C(=N/Nc1ccc([N+](=O)[O-])cc1[N+](=O)[O-])C(CC(C(=O)NCc1ccccc1)/C(C)=N\Nc1ccc([N+](=O)[O-])cc1[N+](=O)[O-])C(=O)NCc1ccccc1 (stereo not given) | -5.05% (inactive)
O=S(=O)(O)c1cc(I)c(O)c2ncccc12 | -67.8% (inactive)
CC/C(Cl)=N\OC(=O)Nc1ccc(C#N)cc1 | 13.8% (inactive)
CC(=O)N(C(C)=O)n1c(Cc2ccc(Cl)cc2)nn(C(C)=O)c1=O | 4.5% (inactive)
CCCSc1ncnc2c1nc(C)n2CO | -14.1% (inactive)
Cc1ccc(S(=O)(=O)Oc2c(Cl)cc(Cl)cc2Cl)cc1 | -19.1% (inactive)
Cc1cc(C)c2c(=O)c3c(oc2c1)O[C@@](C)(CO)C[C@@H]3c1ccccc1 | 6.05% (inactive)
Cc1ccc(C(=O)CCN2CCOCC2)c(C)c1 | -4.65% (inactive)
CCN(CC)CCNc1ccc2ncn3c4c(OC)ccc(OC)c4c(=O)c1c23 | 22.6% (inactive)
Nc1cc(Cl)cc2c1nc(NCCO)c1ccccc12 | 97.9% (active)
O=[N+]([O-])c1ccc(N=NNc2ccc([N+](=O)[O-])cc2)cc1 | -38.1% (inactive)
CC(=O)Nc1ccc(/C=C2\N=C(c3ccccc3)OC2=O)cc1 | -49% (inactive)
CN(C)CC(C)(C)CO | 9.25% (inactive)
CCOc1snc(C(Cl)(Cl)Cl)c1Cl | 18% (inactive)

SMILES | growth inhibition
CN1CCC2(CC1)C(=O)N(Cc1ccccc1)C(=O)C2c1ccccc1 (stereo not given) | 6.05% (inactive)
COc1ccc(C2=C/C(=C/c3cccs3)C(=O)O2)cc1 | -36.9% (inactive)
BrC1(Br)C2COCOCC21 (stereo not given) | 0.55% (inactive)
COc1ccc(C(O)Cc2ccccc2)cc1 (stereo not given) | -16.9% (inactive)
COC(=O)C(C(=O)OC)C(c1cccc([N+](=O)[O-])c1)C(N)c1ccccc1 (stereo not given) | 28.2% (inactive)
CCOC(=O)NCC1(c2ccccc2)CCN(Cc2ccccc2)CC1 | 1.35% (inactive)
O=C(O)Cc1ccc(-c2ccccc2)[nH]1 | -25.8% (inactive)
COc1ccc2nccc(/C=C/CC3CCN(C(C)=O)CC3)c2c1 | 45.6% (inactive)
COc1cc2c[n+](C)c3c(c2cc1OC)Cc1cc2c(cc1-3)OCO2 | 18.9% (inactive)
CCOC(=O)C1=C(Nc2ccc(Cl)cc2Cl)OCC1=O | -13.9% (inactive)
O=C(c1nc2ccc(Cl)cc2[nH]c1=O)C(O)c1ccco1 (stereo not given) | -1.4% (inactive)
COc1cc(NCCCCCNC(C)C)c2ncccc2c1OC | -11.3% (inactive)
CC(=O)Nc1cc(F)c(N)c(F)c1 | -5.25% (inactive)
CC1=CC2C(c3ccccc3)Nc3ccccc3N2C1=O (stereo not given) | 8.45% (inactive)
CCOC(=O)C1(Cc2ccc3c(c2)CCC3)Cc2cc3c(cc2C1=O)CCC3 (stereo not given) | 19.1% (inactive)
COc1ccc2cc(NC(=O)N/N=C\c3ccc(Cl)cc3)ccc2c1 | 4.4% (inactive)
O=c1c(-c2ccc(O)cc2)coc2cc(O)cc(O)c12 | 3.65% (inactive)
C/C(=N/O)C1c2ccccc2Cc2ccccc21 | -12.8% (inactive)
CCCCCCCCCC(=O)OCCCC(CCCOC(=O)CCCCCCCCC)OC(=O)CCCCCCCCC | -23.9% (inactive)
CSc1cc(=O)[nH]c(=O)[nH]1 | 22.4% (inactive)
